± gives the standard deviation.

For this assay, the system named is OVCAR-3-derived ovarian cancer stem-like cells (spheroids). As to the kind of experiment: cell growth relative to untreated control; higher = more growth (less inhibition). As to conditions: 2.29 µM; 96 h. In short, it runs like this:
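Viability of stem-like cells from OVCAR-3 spheroids was assessed with TOX8 resazurin fluorescence at ex 560/em 590 nm. The cells had been trypsin-dissociated, seeded at 50,000 cells/mL in stem cell medium in ultra-low attachment 96-well plates and preincubated 24 h, then treated with compounds at 2.29 uM for 96 h at 37°C, 5% CO2, in 4 replicate wells, with fluorescence read after 4 h. Results were converted to percent growth against untreated wells after blank subtraction and Grubbs outlier removal.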
Turning to `CC[C@@]1(O)C[C@H](O)c2c(O)c3c(c(O)c2[C@H]1C(=O)OC)C(=O)c1cccc(O)c1C3=O`, the cell growth worked out at 49.5 ± 20%.
With `N#Cc1cn([C@@H]2O[C@H](CO)[C@@H](O)[C@H]2O)c2ncnc(N)c12`, the cell growth was determined as 8.9 ± 3.4%.
As to `COc1cc2c(cc1O)N=CC1CCC(O)N1C2=O` (configuration not stated), the cell growth was 93.8 ± 20%.
Consider `C/C1=C\[C@H](C)C[C@H](C)OC(=O)CC(c2ccc(O)cc2)NC(=O)[C@@H](Cc2c(Br)[nH]c3ccccc23)N(C)C(=O)[C@H](C)NC(=O)[C@@H](C)C1` (some centres not stated), for which the cell growth was 25 ± 5.7%.
As to `COC(=O)C1C(O)C(C)C(O)C(C)/C=C\C=C(C)C(=O)Nc2c(C)c(OC(C)=O)c3c(c2O)C(=O)C(C)=C2OCOC(=C23)C(C)=CC(C)(O)C(O)C(C)C1O` (configuration not stated), the cell growth is 84.9 ± 18%.
Compound `COc1cc2c(c3oc4cccc(O)c4c(=O)c13)[C@@H]1C=CO[C@@H]1O2` showed a cell growth of 112 ± 22%.
The same measure for `CC(C)(Br)C(=O)C(Br)Br`: 88.9 ± 28%; for `O=C1NC(=S)NC(=O)C1C(=O)Nc1ccccc1`: 23.7 ± 5.9%.
Take `O=C1OC(c2ccccc2)=N/C1=C\c1ccc(N(CCCl)CCCl)cc1`: the cell growth was 64.5 ± 12%.
As to `COC1CC(OC2CCC3(C=O)C4CCC5(C)C(C6=CC(=O)OC6)CCC5(O)C4CCC3(O)C2)OC(C)C1OC1OC(COC2OC(CO)C(O)C(O)C2O)C(O)C(O)C1O` (configuration not stated), the cell growth is 63.1 ± 13%.
With `CC(/C=N/N=C(N)N)=N\N=C(N)N`, the cell growth stood at 70.6 ± 16%.
`O=C1N[C@@H]2C(=C[C@H](O)[C@@H](O)[C@H]2O)c2cc3c(c(O)c21)OCO3` gave a cell growth of 111 ± 17%.
The compound `C[C@@H]1C[C@H]2CC[C@H](O2)[C@H](C)C(=O)O[C@@H](C)C[C@@H]2CC[C@@H](O2)[C@@H](C)C(=O)O[C@H](C)C[C@H]2CC[C@H](O2)[C@H](C)C(=O)O[C@@H](C)C[C@@H]2CC[C@@H](O2)[C@@H](C)C(=O)O1` gave a cell growth of 31.3 ± 6%.
`COc1ccc(O)c2c(=O)c3c(OC)cc4c(c3oc12)[C@@H]1C=CO[C@@H]1O4` showed a cell growth of 90.1 ± 25%.
In the case of `COc1cc([C@@H]2c3cc4c(c(O)c3C[C@H]3COC(=O)[C@@H]32)OCO4)cc(OC)c1O` it was 20.4 ± 5.8%; in that of `CC[C@@]1(O)C[C@H](OC2CC(N(C)C)C(O)C(C)O2)c2c(O)c3c(c(O)c2[C@H]1OC1CC(N(C)C)C(O)C(C)O1)C(=O)c1cccc(O)c1C3=O` (some centres not stated), 58.8 ± 56%; in that of `CO[C@H]1[C@@H](O)[C@@H](C)O[C@H](O[C@H]2[C@H](Oc3cccc4c(O)c5c(=O)oc6ccc(C)c7c(=O)oc(c34)c5c67)O[C@H](C)[C@H](O)[C@@H]2O)[C@@H]1O`, 67.4 ± 17%.
Take `COC1CC(O[C@H]2CC[C@]3(C=O)[C@H]4CC[C@]5(C)[C@@H](C6=CC(=O)OC6)CC[C@]5(O)[C@@H]4CC[C@]3(O)C2)OC(C)C1O` (some centres not stated): the cell growth was 52.2 ± 16%.
Turning to `C[N+](C)(C)CC1CCCC1=O` (configuration not stated), the cell growth worked out at 95.5 ± 20%.
`CC[C@](C)(O)C(=O)O[C@H]1C(=O)O[C@@H]2C[C@H]3C(C)=CC(=O)[C@@H](O)[C@]3(C)[C@H]3C4(O)OC[C@]32[C@@H]1[C@@H](C)[C@H]4O` came in with a cell growth of 35.2 ± 15%.
The same measure for `CCOC(=O)NC1=C(N2CC2)C(=O)C(NC(=O)OCC)=C(N2CC2)C1=O`: 50.1 ± 9.1%.
As for `CC[C@](C)(O)C(=O)O[C@H]1C(=O)O[C@@H]2C[C@H]3C(C)=C[C@H](O)[C@@H](O)[C@]3(C)[C@H]3[C@@]4(O)OC[C@]32[C@@H]1[C@@H](C)[C@H]4O`, the cell growth was 138 ± 54%.
As for `Cn1c(=O)[nH]c2nncnc2c1=O`, the cell growth was found to be 92.3 ± 13%.
In the case of `COc1ccc(C[C@@H]2NC[C@@H](O)[C@@H]2OC(C)=O)cc1`, the cell growth is 94.2 ± 33%.
On to `COc1ccc(-c2cc(=O)c3c(OC)c(OC)c(OC)cc3o2)cc1`, for which the cell growth stood at 120 ± 31%.
As for `O=c1[nH]c2ccccc2n1C1CCN(CCCC(c2ccc(F)cc2)c2ccc(F)cc2)CC1`, the cell growth worked out at 90.6 ± 41%.
With `Cc1cc(N(CC(C)Br)CC(C)Br)ccc1N=Nc1ccccc1C(=O)O` (configuration not stated), the cell growth stood at 64.5 ± 14%.
The compound `CC(C)(O)C=CC(=O)C(C)(O)C1C(O)CC2(C)C3CC=C4C(C=C(O)C(=O)C4(C)C)C3(C)C(=O)CC12C` (configuration not stated) showed a cell growth of 28.1 ± 6.1%.
`CC(C)C[C@H]1C(=O)N2CCC[C@H]2[C@]2(O)O[C@](NC(=O)[C@@H]3C=C4c5cccc6[nH]c(Br)c(c56)C[C@H]4N(C)C3)(C(C)C)C(=O)N12` showed a cell growth of 90.6 ± 6.8%.
In turn, `COc1ccc(NC2=NCCO2)c2c1CCCC2` returned a cell growth of 98.5 ± 10%.
In turn, `CO[C@@H](/C(C)=C/C=C/C(C)=C/c1coc(C)n1)[C@@H](C)[C@@H]1C[C@H](O)[C@@]2(C)O[C@@H]2/C=C/[C@@H](C)[C@H]2C[C@H](CC(=O)O2)C[C@@H]2O[C@H]2C(=O)O1` returned a cell growth of 40.6 ± 7.4%.
Compound `COC1CC(OC2CCC3(C=O)C4CCC5(C)C(C6=CC(=O)OC6)CCC5(O)C4CCC3(O)C2)OC(C)C1OC1OC(CO)C(O)C(O)C1O` (configuration not stated) showed a cell growth of 8.05 ± 3.3%.

These data come from the supplement of paper PMC3484114.
